PLCg1 inh: PLC-gamma1 enzyme inhibitors, primary screen, biochemical, fluorescence, purified enzyme; 1-phosphatidylinositol 4,5-bisphosphate phosphodiesterase gamma-1 (Homo sapiens), P19174; 370,000 tested, 0.84% active; fluorogenic substrate; AID 720700, 2013; inhibition, % at 12.2 µM; in the data active = inhibition above about 9.5%
ADAM10 inh: human ADAM10 inhibitors, primary screen, biochemical, QFRET, HTS; inhibition, % at 7 µM; recombinant ADAM10, EDANS/DABCYL FRET peptide cleavage, 3 h; Disintegrin and metalloproteinase domain-containing protein 10 (Homo sapiens), O14672; 370,000 tested, 0.62% active;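 active = inhibition above a per-campaign cutoff equal to the mean of compounds falling between control-based bounds plus 3 SD, cut at about 20% in these data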;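 also: 0% = DMSO wells while the 100% control is not disclosed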
Target sequence (O14672 214-748 limits assumed): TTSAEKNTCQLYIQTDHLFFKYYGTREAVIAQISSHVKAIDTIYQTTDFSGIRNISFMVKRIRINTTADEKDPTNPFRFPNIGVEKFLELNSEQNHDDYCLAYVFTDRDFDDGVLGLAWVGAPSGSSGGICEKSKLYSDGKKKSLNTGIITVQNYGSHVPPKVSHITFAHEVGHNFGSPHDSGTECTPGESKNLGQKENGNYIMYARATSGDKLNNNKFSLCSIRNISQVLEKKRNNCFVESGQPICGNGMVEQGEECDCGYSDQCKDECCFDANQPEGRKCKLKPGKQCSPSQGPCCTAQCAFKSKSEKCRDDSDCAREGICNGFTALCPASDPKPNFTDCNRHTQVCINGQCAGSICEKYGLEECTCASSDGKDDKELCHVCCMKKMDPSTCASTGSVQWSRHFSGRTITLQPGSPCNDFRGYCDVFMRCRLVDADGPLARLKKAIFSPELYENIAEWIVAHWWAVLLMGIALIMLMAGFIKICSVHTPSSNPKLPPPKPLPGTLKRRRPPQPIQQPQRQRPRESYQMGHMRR
PLC-beta3 inh: human PLC-beta3 inhibitors, primary screen, biochemical, fluorescence | 1-phosphatidylinositol 4,5-bisphosphate phosphodiesterase beta-3 (Homo sapiens), Q01970 | Purified PLC-beta3, fluorogenic substrate | inhibition, % at 12.2 µM | 370,000 tested, 0.18% active; in the data active = inhibition above about 11%;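 also: 0% = median of compound wells on plate and 100% = full blocker control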
proKLK7 act: proKLK7 zymogen activators, primary screen, biochemical, fluorescence intensity; activation, % at 7 µM; purified proKLK7, EDANS-DABCYL substrate fluorescence; 100% is mature enzyme control, 0% vehicle; AID 652039, 2013; 370,000 tested, 0.9% active; Kallikrein-7 (Homo sapiens), P49862;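 active = activation above the mean of all tested compounds plus 3 SD, computed per campaign excluding outliers beyond control limits, cut at about 13% in these data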
ADAM17 inh: ADAM17 inhibitors, primary screen, biochemical, QFRET; 370,000 tested, 0.83% active; inhibition, % at 6.95 µM; recombinant ADAM17, EDANS/DABCYL FRET peptide cleavage;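 active = inhibition above the mean of compounds lying between control limits plus 3 SD, set per campaign, cut at about 8.5% in these data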;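 also: 0% = DMSO-only wells as the low control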
ADAM10 confirm: human ADAM10 inhibitors, confirmation, biochemical, QFRET, triplicate | shares compounds with ADAM10 inh | ADAM10 QFRET peptide cleavage, EDANS fluorescence | inhibition, % at 6.95 µM | 2,100 tested, 1% active | AID 743208, 2013;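 active = inhibition above about 20% chosen separately for each screening run, limit read from the data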;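 also: 0% = DMSO wells and 100% = marimastat wells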
ADAM17 ctr: ADAM17 inhibitors, counter-screen for ADAM10 exosite inhibitor project, biochemical, QFRET, high throughput | shares compounds with ADAM10 inh | ADAM17 QFRET peptide cleavage, EDANS fluorescence | inhibition, % at 6.95 µM | 2,100 tested, 0.5% active;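 active = mean triplicate inhibition above the solvent-only control wells' mean plus 3 SD, cut at about 12% in these data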;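 also: 0% = DMSO wells and 100% = marimastat wells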
* marks the source's active call; other numbers are inactive results; nt = no result given. An excerpt weighted towards active compounds, which were near 2.9% of everything screened.

SMILES	PLCg1 inh	ADAM10 inh	PLC-beta3 inh	proKLK7 act	ADAM17 inh	ADAM10 confirm	ADAM17 ctr
Cc1ccc(-c2nnc(SCC(=O)NN=Cc3c[nH]c4ccccc34)n2-c2ccccc2)cc1	4	14	4	1	6	nt	nt
O=C(O)CSCC(=O)N1CCN(c2nc3cc(Cl)ccc3s2)CC1	2	14	-3	0	1	nt	nt
CN(Cc1nc(-c2ccncc2)no1)S(=O)(=O)c1ccccc1	-1	3	1	0	-7	nt	nt
CCOC(=O)[C@H]1[C@H]2COc3ccc(Br)cc3[C@H]2N2C(=O)CN(Cc3ccc(C)cc3)C(=O)[C@@]12C	-2	20*	1	1	5	1	1
CC1CCN(CCCNC(=O)CN2CCN(Cc3ccc(Cl)cc3)C2=O)CC1	-1	49*	0	0	-1	3	1
COc1ccc(S(=O)(=O)NC(=O)C2(C)CCN2C(=O)Cc2ccccc2Cl)cc1 (stereo not given)	0	86*	0	1	-1	0	0
Nc1[nH]c(C(=O)c2ccccc2)c(-c2ccccc2[N+](=O)[O-])c1C(=O)NCCc1c[nH]c2ccccc12	-7	25*	-9	0	12*	3	2
O=C(NC1CCCCN(Cc2ccc(Cl)cc2)C1=O)C(c1ccccc1)c1ccccc1 (stereo not given)	2	22*	0	0	4	6	4
C=CC[C@@H]1NN2C(=O)[C@@H](CCc3ccccc3)[C@@H]3c4ccccc4C=NN3[C@@H]2c2ccccc21	2	3	-4	0	0	nt	nt
CC(CCc1ccccc1)NC(=O)c1cccc([N+](=O)[O-])c1 (stereo not given)	0	3	3	1	1	nt	nt
C[C@@H]1C(=O)N2N=Cc3cc4ccccc4cc3[C@H]2N2N=Cc3cc4ccccc4cc3[C@@H]12	-6	-10	-7	-1	-5	nt	nt
Cc1cccn2cc(CCNC(=O)c3ccco3)nc12	1	-11	0	0	-1	nt	nt
CCCCN(CC)S(=O)(=O)c1ccc2c(c1)CCCN2C(C)=O	2	1	0	0	-4	nt	nt
NC(CCc1ccccc1)c1csc(NC(=O)Nc2cccc(C(F)(F)F)c2)n1 (stereo not given)	4	-6	6	0	1	nt	nt
Cc1ccc2c(c1)[C@H]1[C@H](CO2)[C@H](c2ccccc2)[C@]2(C)C(=O)Nc3ccccc3C(=O)N12	-3	12	-5	-1	2	nt	nt
O=C1c2cccc(OCc3ccc(F)cc3)c2CCN1Cc1ccccc1	3	20*	-1	0	5	4	2
O=C(c1ccc(C#Cc2ccccc2)o1)N1CCN(c2ccccn2)CC1	-16	22*	-17	0	6	4	1
Cc1ccccc1C(=O)NNC(=S)Nc1cccc(C(F)(F)F)c1	6	25*	5	0	8.7*	4	1
CC(C)C[C@H](NC(=O)c1nc[nH]c1C(=O)NC(c1ccccc1)c1ccccc1)C(=O)OCc1ccccc1	4	23*	7	0	7	17	6
CCn1nc(C(=O)OC(C(=O)c2c[nH]c3ccccc23)c2ccccc2)c2ccccc2c1=O (stereo not given)	0	24*	0	-2	7	11	5
